From PubChem BioAssay (Tox21)
Results filed as inconclusive are left out. Unmarked numbers belong to inactive results. The source made the active and inactive calls. Calls come from the whole dose curve; as a rule, active = well fitted cell-killing curve with a large enough effect in the repeat runs; inconclusive = weak or mixed curves, or effect the other way; inactive = flat fitted curve, though single readings scatter.

Test: qHTS RealTime-Glo MT Cell Viability Assay in HepG2 cells - 0 hour (AID 1224889); note: nearly all actives have a fitted effect of over 50% in size
Settings: RealTime-Glo luminescence; series mostly up to 76.8 µM; activity change, negative = cytotoxicity: at the top concentration
Outline: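 HepG2 cells (600/well) were dispensed with RealTime-Glo reagents, incubated 5 h at 37 °C, then treated with compounds in DMSO for up to 40 h. Nonlytic NanoLuc luminescence reflecting viable cells was read at each stated time point.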
% is set by controls: 0 for no effect and ±100 for the full control effect; potency is the fitted concentration of half-maximal effect.

SMILES	activity change, negative = cytotoxicity	Potency
C=CC(=O)NCOCC(C)C	0.842%	
C=CCNc1nc(NCC=C)nc(N2CCN(C(c3ccc(F)cc3)c3ccc(F)cc3)CC2)n1	14.7% [at 35.3 µM]	
CCCCN(CCCC)C(=S)SSC(=S)N(CCCC)CCCC	1.83%	
CCOC(=O)N1CCC(n2c(=O)[nH]c3cc(Cl)ccc32)CC1	-1.53% [at 35.3 µM]	
NC(=O)N(O)[C@@H]1C=C[C@H](Oc2cccc(Oc3ccc(F)cc3)c2)C1	-2.8%	
CCCCC(CC)C(=O)OCCOCCOCCOCCOC(=O)C(CC)CCCC (configuration not stated)	1.45%	
O=[N+]([O-])c1cccc(S(=O)(=O)NCCNS(=O)(=O)c2cccc([N+](=O)[O-])c2)c1	3.62% [at 35.3 µM]	
C(=C\c1ccccc1)/CN1CCN(C(c2ccccc2)c2ccccc2)CC1	4.68% [at 35.3 µM]	
CC1CC(=O)NN=C1c1ccc(NCC(C)(C)NCC(O)COc2cc(Cl)ccc2C#N)cc1 (configuration not stated)	2.41% [at 35.3 µM]	
O=C(N[C@@H](c1ccccc1)[C@@H]1CCCCN1)c1cccc(C(F)(F)F)c1Cl	0.45%	
CCCCCCCCCOC(C)=O	1.77%	
O=C(CCC1CCN(Cc2ccccc2)CC1)c1ccc2c(c1)NCCCC2	3.78% [at 35.3 µM]	
CCCOC(=O)c1ccc(C(=O)OCCC)nc1	0.329%	
CO/N=C1\CN(c2nc3c(cc2F)c(=O)c(C(=O)O)cn3C2CC2)CC1CN (configuration not stated)	-1% [at 35.3 µM]	
C/C=C/C=C/CCCCCCCO		13.8 µM (active)
O=C1NCCN1	0.777%	
Nc1nccs1	3.46%	
Cc1ccc(Nc2nccc(N(C)c3ccc4c(C)n(C)nc4c3)n2)cc1S(N)(=O)=O	0.0094% [at 35.3 µM]	
O=S1OCCO1	1.74%	
CCCCC(=O)O[C@]1(C(=O)CO)[C@@H](C)C[C@H]2[C@@H]3CCC4=CC(=O)C=C[C@]4(C)[C@@]3(F)[C@@H](O)C[C@@]21C		21.9 µM (active)
CC(=O)[C@H]1CC[C@H]2[C@@H]3C[C@H](C)C4=CC(=O)CC[C@]4(C)[C@H]3[C@@H](O)C[C@]12C		0.379 µM (active)
CC(=O)Oc1ccc2c(c1)CC[C@@H]1[C@@H]2CC[C@]2(C)[C@@H](O)CC[C@@H]12	-2.79% [at 35.3 µM]	
CNC(=O)N(c1ccccc1)c1ccccc1	2.54%	
CC(=O)OCC(=O)[C@H]1CC[C@H]2[C@@H]3CCC4=CC(=O)CC[C@]4(C)[C@H]3CC[C@]12C		3.01 µM (active)
CCCC1C(CC)=CC(CC)=CN1c1ccccc1 (configuration not stated)	-6.52%	
C1COCO1	6.09%	
O=C(c1ccc(O)cc1)c1ccc(Cl)cc1	4.22%	
